Measurements published in the supplement of paper PMC8975748.
Counter-ions that a name gives are not always drawn.

Test system: Saccharomyces cerevisiae BY4741 SeMeCo community
Assay: z-score of subpopulation abundance vs DMSO median, subpopulation auxotrophic for HLM; higher = larger share of this subpopulation than in DMSO controls
Conditions: 10 µM; 24 h; SM minimal medium; subpopulation (auxotrophy): HLM
Method: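 Fluorescent four-plasmid SeMeCo (self-establishing metabolically cooperating S. cerevisiae BY4741 community; plasmids pH-mRuby2, pL-mWasabi, pU-eCFP, pM-TagRFP657) was grown 24 h in minimal SM medium with each Selleck FDA-approved drug at 10 µM in 384-well plates. Cells were fixed and imaged by high-content confocal microscopy. For each auxotrophic subpopulation (and the prototroph), a z-score gives the deviation from the DMSO vehicle-control population median.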

| Structure (SMILES) | z-score of subpopulation abundance |
| --- | --- |
| CCN(CC)CCOC(=O)c1ccc(N)cc1 [Procaine HCl] | -0.24 |
| CN1CCC(=C2c3ccccc3C=Cc3ccccc32)CC1 [Cyproheptadine hydrochloride] | -0.45 |
| COc1c(N2C[C@@H]3CCCN[C@@H]3C2)c(F)cc2c(=O)c(C(=O)O)cn(C3CC3)c12 [Moxifloxacin HCl] | 0.72 |
| COc1ccc2cc([C@H](C)C(=O)O)ccc2c1 [Naproxen Sodium] | 0.18 |
| C#C[C@]1(O)CC[C@H]2[C@@H]3CCc4cc(OC)ccc4[C@H]3CC[C@@]21C [Mestranol] | -0.48 |
| N#Cc1ccc2[nH]cc(CCCCN3CCN(c4ccc5oc(C(N)=O)cc5c4)CC3)c2c1 [Vilazodone] | 0.08 |
| CCOC(=O)OC(C)OC1=C(C(=O)Nc2ccccn2)N(C)S(=O)(=O)c2ccccc21 (stereo not given) [Ampiroxicam] | -0.4 |
| CN(Cc1cnc2nc(N)nc(N)c2n1)c1ccc(C(=O)N[C@@H](CCC(=O)O)C(=O)O)cc1 [Methotrexate disodium] | 14.3 |
| CC[N+](CC)(CC)CCOc1cccc(OCC[N+](CC)(CC)CC)c1OCC[N+](CC)(CC)CC [Gallamine Triethiodide] | -0.27 |
| COc1cc(NS(=O)(=O)c2ccc(N)cc2)ncn1 [Sulfamonomethoxine] | -0.64 |
| CC[C@H](C)C(=O)O[C@H]1C[C@@H](C)C=C2C=C[C@H](C)[C@H](CC[C@@H]3C[C@@H](O)CC(=O)O3)[C@H]21 [Lovastatin] | 0.86 |
| CN(C)c1cc(NC(=O)CNC(C)(C)C)c(O)c2c1CC1CC3C(N(C)C)C(=O)C(C(N)=O)=C(O)C3(O)C(=O)C1=C2O (stereo not given) [Tigecycline] | 0.02 |
| CO/N=C(\C(=O)N[C@@H]1C(=O)N2C(C(=O)O)=CCS[C@H]12)c1csc(N)n1 [Ceftizoxime sodium] | -0.22 |
| C[N+]1(C)[C@@H]2C[C@@H](OC(=O)C(O)(c3cccs3)c3cccs3)C[C@H]1[C@@H]1O[C@@H]12 [Tiotropium Bromide hydrate] | -0.78 |
| Cc1nc2n(c(=O)c1CCN1CCC(c3noc4cc(F)ccc34)CC1)CCCC2O (stereo not given) [Paliperidone] | -1.03 |
| CN(C)CCn1nnnc1SCC1=C(C(=O)O)N2C(=O)[C@@H](NC(=O)Cc3csc(N)n3)[C@H]2SC1 [Cefotiam hydrochloride] | 0.75 |
| Nc1cc(C(Cl)=C(Cl)Cl)c(S(N)(=O)=O)cc1S(N)(=O)=O [Clorsulon] | 0.02 |
| OCc1ccc(Cl)cc1Cl [2,4-dichlorobenzyl alcohol] | 0.03 |
| Nc1nc2c(ncn2COCCO)c(=O)[nH]1 [Aciclovir] | -0.49 |
| O=C(O[C@H]1CN2CCC1CC2)N1CCc2ccccc2[C@@H]1c1ccccc1 [Solifenacin succinate] | 0.25 |

| Structure (SMILES) | z-score of subpopulation abundance |
| --- | --- |
| Cc1ncc([N+](=O)[O-])n1C [Dimetridazole] | 0.46 |
| CCOc1ccc2ccccc2c1C(=O)N[C@@H]1C(=O)N2[C@@H]1SC(C)(C)[C@@H]2C(=O)O [Nafcillin Sodium] | -0.71 |
| CS(=O)(=O)c1ccc([C@@H](O)[C@@H](CO)NC(=O)C(Cl)Cl)cc1 [Thiamphenicol] | -0.85 |
| Cc1onc(-c2c(F)cccc2Cl)c1C(=O)N[C@@H]1C(=O)N2[C@@H]1SC(C)(C)[C@@H]2C(=O)O [Flucloxacillin sodium] | -0.51 |
| CN1[C@@H]2CC[C@H]1C[C@@H](OC(=O)c1c[nH]c3ccccc13)C2 [Tropisetron] | 1.12 |
| CCOC(=O)c1c(CSc2ccccc2)n(C)c2cc(Br)c(O)c(CN(C)C)c12 [Arbidol HCl] | 0.87 |
| CC(=O)N1CCN(c2ccc(OCC3COC(Cn4ccnc4)(c4ccc(Cl)cc4Cl)O3)cc2)CC1 (stereo not given) [Ketoconazole] | -0.67 |
| COc1cc(O)c(C(=O)Nc2nc(C(=O)NCCN(C(C)C)C(C)C)cs2)cc1OC [Acotiamide hydrochloride] | 0.13 |
| Cc1nccn1CC1CCc2c(c3ccccc3n2C)C1=O (stereo not given) [Ondansetron HCl] | -0.71 |
| OC1(c2ccc(Cl)c(C(F)(F)F)c2)CCN(CCCC(c2ccc(F)cc2)c2ccc(F)cc2)CC1 [Penfluridol] | 0.92 |
| CC1=C(C(=O)O)N2C(=O)[C@@H](NC(=O)[C@H](N)C3=CCC=CC3)[C@H]2SC1 [Cephradine monohydrate] | 0.11 |
| CCCN1CCCC[C@H]1C(=O)Nc1c(C)cccc1C [Ropivacaine HCl] | 0.38 |
| CC/C(=C(/CC)c1ccc(O)cc1)c1ccc(O)cc1 [Diethylstilbestrol] | -0.67 |
| CCCCNC(=O)NS(=O)(=O)c1ccc(C)cc1 [Tolbutamide] | -0.11 |
| NC(=O)OCC(COC(N)=O)c1ccccc1 [Felbamate] | -1.16 |
| CN(C)CCN1C(=O)c2cccc3cc(N)cc(c23)C1=O [Amonafide] | -0.38 |
| CCC[S+]([O-])c1ccc2[nH]c(NC(=O)OC)nc2c1 (stereo not given) [Albendazole Oxide] | -0.85 |
| CO/N=C(\C(=O)N[C@@H]1C(=O)N2C(C(=O)[O-])=C(C[n+]3cccc4c3CCC4)CS[C@H]12)c1csc(N)n1 [Cefpirome sulfate] | -0.14 |
| C/C(=C\C(=O)OCCCCCCCCC(=O)O)C[C@@H]1OC[C@H](C[C@@H]2O[C@H]2[C@@H](C)[C@H](C)O)[C@@H](O)[C@H]1O [Mupirocin calcium] | -0.09 |
| Cc1ccccc1OCC(O)CO (stereo not given) [Mephenesin] | -0.4 |
